Source: PubChem (several laboratories)
Autofluor counter = counter-screen for toxin protease inhibitors: compound fluorescence; compound autofluorescence counterscreen, microsphere flow cytometry; stronger effect = higher value; fluorescence intensity (no concentration beside the values); 3.1% of 360,000 active; AID 624483; in the data active = fluorescence intensity above about 16000; inconclusive = no clear call, values can overlap the other calls
BoNT A protease = blocks Botulinum neurotoxin A light chain protease; 0.17% of 360,000 active; multiplex microsphere protease substrate cleavage, flow cytometry; inhibition, % at 10 µM; note: plate controls were buffer without enzyme for full effect and enzyme alone for no effect
MazEF act = MazEF (E. coli) toxin RNase activation; activation, % at 20 µM; FAM/BHQ RNA-DNA oligo cleavage fluorescence, 5 h; P0AE70; 0.32% of 350,000 active; in the data active = activation above about 50%
BoNT F protease = blocks Botulinum neurotoxin F light chain protease; Multiplex microsphere protease cleavage assay, flow cytometry; inhibition, % at 10 µM; 0.22% of 360,000 active; AID 588497; in the data active = inhibition above about 35%, passing the limit was not always enough; inconclusive = no clear call, values can overlap the other calls; note: plate controls were buffer without enzyme for full effect and enzyme alone for no effect
Anthrax LF prot = blocks Bacillus anthracis lethal factor protease; P15917; 0.12% of 360,000 active; multiplex microsphere protease cleavage assay, LF; inhibition, % at 10 µM; note: plate controls were buffer without enzyme for full effect and enzyme alone for no effect
Active calls of the source: *; i = inactive; ? = inconclusive; . = no result shown. Most compounds without a hit are left out; they make up all but 3.6% or so of the library. Cut-off read from the data, not from the text of the source, unless noted: active = inhibition above about 30%; inconclusive = no clear call, values can overlap the other calls; inactive = below that.

SMILES | Autofluor counter | BoNT A protease | MazEF act | BoNT F protease | Anthrax LF prot
CCCCN1C(=O)/C(=C/C=C2/CC(C)(C)CN2C)SC1=S | 5295 | 27 | 118* | -2 | 13
O=C(NNC1=NCCCCC1)c1ccccc1 | 22558* | 2 | -1 | 2 | 0
CC(=NC1CC1)C1=C(O)c2ccccc2C1=O | 22929* | ? | 9 | 0 | -2
Nc1ncnc2nc(SCCN3CCCCC3)[nH]c12 | 16379* | 0 | 4 | 0 | -2
C[C@H]1O[C@H](C2CCCC2)CC2=C1C(=O)OC(C)(C)O2 | 5621 | 1 | . | 5 | 2
Cn1c(=O)c2c(ncn2CC(=O)OCC(=O)NCCc2ccccc2)n(C)c1=O | 5781 | 0 | 0 | 17 | 3
Cc1ccc(C(=O)NNC(=O)c2ccc(-n3cncn3)c([N+](=O)[O-])c2)cc1 | 5813 | 1 | 2 | 12 | -1
COc1ccc(C(=O)NCc2ccccc2CN2CCCC2)cc1S(=O)(=O)N1CCOCC1 | 6579 | -2 | 2 | -5 | -4
Cc1nn(Cc2ccc(C(=O)N3N=C(C(F)F)CC3(O)C(F)F)o2)c(C)c1[N+](=O)[O-] (centres undefined) | 2100 | 0 | 0 | 3 | 1
O=S(=O)(c1ccc(Cl)cc1)N1CCN(C(=S)NCC2CCCO2)CC1 (centres undefined) | 5896 | 1 | -1 | -2 | 0
CCOC(=O)c1nc(C)n(-c2ccc(Cl)cc2)n1 | 10495 | 0 | 0 | 1 | 0
O=C(CCc1ccccc1)Nc1ccc(NS(=O)(=O)c2ccccc2)cc1 | 3940 | 0 | 16 | 16 | -11
Cc1cc2c(c(=O)n1CCCn1ccnc1)C(c1ccco1)C(C#N)=C(N)O2 (centres undefined) | 22337* | 1 | 5 | 0 | 0
Cc1c(C(=O)N(CCc2ccccc2)Cc2ccccc2)cccc1[N+](=O)[O-] | 4606 | -1 | -7 | -5 | -2
COc1ccc(-c2coc3c(C(=O)NCC4CC4)cccc23)c(C)c1 | 3415 | 0 | . | 8 | 3
O=C(CCSc1ccccc1)Nc1nccs1 | 16866* | ? | -3 | -2 | 0
CCOC(=O)c1sc2cccc(Cl)c2c1N | 4672 | 1 | 3 | 6 | 0
CC(C)(C)c1nc2c(s1)CCc1onc(-c3ccc(Cl)cc3)c1-2 | 4269 | 0 | 4 | -6 | -6
CN(c1ccccc1)c1ccc(/C=C/[N+](=O)[O-])cc1 | 8391 | 70* | 11 | 23 | 29
CC(C)(C)NC(=O)C(c1ccccc1)N(C(=O)c1ccco1)C1CC1 (centres undefined) | 21553* | ? | 1 | 2 | -5
Cc1ccc(C(=O)OCC(=O)c2ccc(Br)cc2)cc1S(=O)(=O)N1CCOCC1 | 5417 | -1 | -5 | -3 | 4
COc1ccc2cc(C(=O)N/N=C/c3sc4ccccc4c3O)ccc2c1 | 2973 | 34* | -195 | -10 | 9
CCCc1[nH]nc2c1C(c1cc(OC)cc(OC)c1)C(C#N)=C(N)O2 (centres undefined) | 8833 | 0 | -4 | -7 | 3
COc1cc(OC)c(-c2nc3cnccc3n2C)cc1OC | 16895* | ? | 3 | -5 | -1
COc1ccccc1OCc1nnc(SCC(=O)c2cc(Cl)ccc2OC)o1 | 21782* | ? | -3 | 3 | 1
SMILES | Autofluor counter | BoNT A protease | MazEF act | BoNT F protease | Anthrax LF prot
COc1cccc2c1C(=O)c1ccc3ccccc3c1C2=O | 2360 | 34* | 6 | 28 | 28
CCn1c(SCC(=O)c2ccc(OC)cc2)nnc1C1CC1 | 4200 | -2 | 2 | -12 | 0
COc1ccc2c(c1)CC1(CN2C)C(=O)NC(=O)N(c2ccc(F)cc2)C1=O (centres undefined) | 22766* | 0 | -10 | 0 | -1
O=C(Nc1ccc(F)cc1)c1sccc1SCc1cccc(C(F)(F)F)c1 | 26797* | ? | -1 | -14 | -4
CC(C)NC(=O)c1onc(CSc2ccc(F)cc2)c1C(=O)NC(C)C | 3974 | 0 | 5 | -3 | -2
Cc1cc(NC(=O)CN2C(=O)/C(=C/c3ccc(C(C)C)cc3)SC2=S)no1 | 2959 | 1 | 1 | -1 | 2
O=C(NCc1ccc(F)cc1)c1cccc2c1C(=O)c1ccc(N3CCOCC3)cc1S2(=O)=O | 2751 | 3 | -54 | 2 | 4
Cc1ccc(-n2nc3c(c2NC(=O)c2ccc4c(c2)OCO4)CS(=O)(=O)C3)cc1C | 4195 | 1 | -2 | -6 | 1
O=C(Nc1ccccc1C(F)(F)F)N1CCN(c2ccc3nnc(-c4ccc(F)cc4)n3n2)CC1 | 10256 | 0 | -8 | -9 | -1
Cc1ccc(C(=O)Nc2ccc(S(=O)(=O)N3CCOCC3)cc2)cc1 | 2060 | 0 | -8 | -3 | 2
CCN(Cc1ccccc1)C(=O)C1CCN(Cc2ccc(OC)c(OC)c2OC)CC1 | 22911* | ? | -1 | -1 | 1
C=CCNC(=O)CCNS(=O)(=O)c1ccc(Br)cc1 | 22875* | 2 | -5 | 0 | -5
Cc1cccc(C)c1NC(=O)CSc1nnc(CCCCCNC(=O)OC(C)(C)C)o1 | 16539* | -2 | 3 | -6 | -10
O=C(COC(=O)CCN1C(=O)/C(=C\C=C\c2ccccc2)SC1=S)Nc1ccc(Br)cc1 | 4781 | 41* | -6 | 14 | 27
O=C(CSc1ncnc2c1oc1ccccc12)Nc1cccc(Cl)c1 | 21833* | -7 | 15 | -7 | 1
CC(C)c1ccc(-c2nnn(CCC(=O)O)n2)cc1 | 16264* | 0 | 1 | 0 | -2
O=C(NC1CCCCC1)N1CCC(c2nc3ccc(Cl)cc3[nH]2)CC1 | 16224* | -1 | -1 | -1 | -5
CC(C)c1ccc(C(C(C(=O)c2ccccc2)N2CCOCC2)N2CCOCC2)cc1 (centres undefined) | 3827 | 0 | 5 | -9 | -5
CC1=NN(c2ccccc2)C(=O)/C1=C/c1cccs1 | 2428 | 0 | 8 | 3 | -3
CC(C)NC(=O)c1c(O)c2ccccc2[nH]c1=O | 11106 | 0 | -1 | -12 | -5
COC(=O)c1cc(C(=O)Nc2ccc(C)cn2)cc([N+](=O)[O-])c1 | 22666* | ? | 1 | -2 | 2
CC1(c2cccs2)CC(c2cccs2)=C(C#N)C(=O)N1 (centres undefined) | 22806* | -2 | 1 | -5 | -1
O=C(CSc1nc2ccccc2s1)c1cc2ccccc2o1 | 23696* | 1 | 26 | -1 | -2
O=C(COC(=O)C1CC(O)CN1S(=O)(=O)c1ccc(Cl)cc1)c1cccc(Cl)c1 (centres undefined) | 2503 | 0 | 8 | -4 | 2
COc1ccc(/C(O)=C2/C(=O)C(=O)N(c3ccccn3)C2c2ccc(F)cc2)cc1 (centres undefined) | 3736 | 0 | 0 | 0 | -15
CSc1ccccc1C(=O)Nc1ccccc1C | 2431 | 0 | 10 | -3 | 2
CCCCNC(=O)CCCn1c(=S)[nH]c2cc3c(cc2c1=O)OCO3 | 20235* | ? | 5 | -3 | -3
COC(=O)Cc1ccc(NC(=O)c2ccc(C)c(C)c2)cc1 | 24555* | -2 | 1 | 0 | -1
